# Experimental data from ChEMBL document CHEMBL4888484, “Replenishing the malaria drug discovery pipeline: Screening and hit evaluation of the MMV Hit Generation Library 1 (HGL1) against asexual blood stage Plasmodium falciparum ,using a nano luciferase reporter read-out” (2022).
# In all, about 150,000 compounds went through this assay and about 540 (0.36%) showed an effect of 50% or more. This is one part of a sample in which strong results are shown more often than they occur.
# System: Plasmodium falciparum
# Assay: Primary screen in NF54 nanoGlo assay, in single point, at 2uM, 72h; a lower Z score goes with more inhibition
# Type: functional, Erythrocyte
# Details: timepoint 72 hour
SMILES,% Inhibition [%],Z score
COc1ccnc(NCCCNc2nccc(OC)n2)n1,-4,0.53
CNC(=O)c1ccc(NC2CC3CC3C2)nn1 (centres undefined),6,-0.99
Cc1cc(C(=O)N[C@@H]2COC(C)(C)C2)n(C2CCOCC2)n1,3,-0.34
Cc1ccc([C@H]2C=NN(c3ccc(Br)cc3)C2=O)cc1,76,-2.14
FC(F)(F)C1CN(c2nc(-c3ccccn3)nc3c2CCC3)C1,75,-13.36
O=C1CN(Cc2nc(-c3ccccc3)nn2C2CCCCC2)CCN1,-7,1.19
NC1CCC(C(=O)NCC2(c3ccccc3Cl)CCOCC2)C1 (centres undefined),8,-1.21
COc1ccc(CNc2nc(-c3nnc(-c4ccccc4)o3)nc3ccccc23)cc1,55,-10.02
Cc1cccc(-c2noc(N3CCOCC3)c2CN(C(=O)CC(C)C)C2CC2)c1,-12,1.29
CC[C@@H](C(=O)Nc1cc(C)nn1-c1nc2c(c(=O)[nH]1)CCC2)c1ccccc1,17,-3.37
C[C@@H](C(=O)N(C)CC1(CO)CCCC1)N1CCN(C)CC1,-13,1.47
O=C(Cn1cc(F)ccc1=O)N1CCc2ccccc21,-8,1.07
C[C@H](CCO)NCc1sccc1Cl,5,-0.62
CC(=O)c1ccc(CNc2ncc(Cl)cn2)nc1C,-16,1.6
NC(=O)c1ccc(NCCOc2cccc(Cl)c2Cl)nn1,-9,1.2
CCc1ccc(-c2cnc3ccccc3n2)cc1NC(=O)[C@@H](NS(=O)(=O)c1ccccc1)C(C)C,4,-0.61
COc1ccccc1-n1c(=O)[nH]c2nc(NCc3cccnc3)ncc2c1=O,1,-0.13
COc1cc2c(cc1OC)CN(C(=O)c1ccc(N3CCOCC3)nc1)CC2,2,-0.32
O=C(COc1ccccc1Cl)Nc1ccc(C2(c3ccc(NC(=O)COc4ccccc4Cl)cc3)c3ccccc3-c3ccccc32)cc1,38,-1.02
O=C(CCc1ccccc1)N[C@H]1CC[C@H](Oc2ncc(F)cn2)CC1,-10,1.77
COc1ccc([C@@H](CC(=O)N2CCCC2)c2cn(Cc3ccccc3)c3ccccc23)cc1,-8,0.98
c1ccc2[nH]c(C3CCN(c4nn5cnnc5c5ccccc45)CC3)nc2c1,-15,2.33

SMILES,% Inhibition [%],Z score
C[C@@H](CNC(=O)C(C)(C)C)c1ccccc1,-10,0.9
Clc1ccc(Cn2cc(CNCCCn3ccnc3)c3ccccc32)c(Cl)c1,98,-10.9
Cc1cc(C)n(Cc2c(C(=O)NCc3ccc(N(C)C)cc3)noc2C)n1,-13,1.35
CC(C)(C)C1CCC(O)(CNC(=O)NC2CCC(O)CC2)CC1 (centres undefined),0,-0.1
O=C(Nc1onc2c1CCC2)c1ccc2ccccc2c1,76,-8.19
CCN(C(C)=O)c1nc2ccccc2n(CC(=O)Nc2cccc(C(C)=O)c2)c1=O,-6,0.97
Cc1cc(NC(=O)C(=O)NC2CC(C)CC(C)(C)C2)n(-c2nc3c(c(=O)[nH]2)CCC3)n1 (centres undefined),85,-13.4
CC(C)[C@H](NC(=O)[C@H](Cc1ccccc1)n1cnnn1)c1nc2ccccc2[nH]1,-15,1.85
O=C1NCCN1CCN1CCc2[nH]ncc2C1,-10,1.34
COC[C@](C)(CCO)NC(=O)Nc1cc(F)cc(Br)c1,-13,1.11
CC1=C(C(=O)NCCC(F)(F)F)Cn2nnnc2N1C,0,0.01
Cc1cnccc1NCCNCc1nc(C(C)C)cs1,6,-0.58
Cc1nc2ccc(NC(=O)Nc3ccc(F)cc3F)cc2s1,-9,1.17
CCN(CC)S(=O)(=O)c1ccc(F)c(C(=O)OCCNC(C)=O)c1,-10,0.84
CCOC(=O)c1nc(NCC2CCN(Cc3ccccc3F)CC2)c2ccccc2n1,-6,1.09
Cc1cccc(C(NC(=O)[C@@H]2CCCO2)C(F)(F)F)c1 (some centres undefined),-6,0.81
Cc1n[nH]c(C(=O)N2CCCCCC2)c1Br,3,-0.33
C[C@@H](c1nc(C(C)(C)C)no1)N1CCN(C(c2ccccc2)c2ccccc2)CC1,-18,1.54
CC(=O)Nc1ccc(S(=O)(=O)NC2(c3nc(C)no3)CCCCC2)cc1,-3,0.55
O=C(CNC(=O)OCc1ccccc1)Nc1ccc(F)cc1,37,2.05
CCc1nc(C)cc(N(C)CCn2nc(C)cc2C)n1,-18,1.72
CC(C)[C@H](NC(=O)c1cc(O)ccn1)C(=O)NC1CCCCC1,-5,0.48

SMILES,% Inhibition [%],Z score
COc1cc(Cl)c(C)cc1NC(=O)c1cnn[nH]1,-17,3.31
C[C@@]1(C(=O)NCc2ccccc2)Cn2nc(-c3ccccc3)cc2C(=O)N1c1ccc2c(c1)OCCO2,52,-8.25
COc1cc(-c2ccc(C(=O)N3CCC[C@H](O)C3)cc2)nc(OC)n1,2,-0.43
CCC1=C(c2ccc(C)cc2)S(=O)(=O)N=C1N1CCC(C(=O)NCCCc2ccccc2)CC1,-9,1.6
O=C(Nc1ccc2c(c1)OCO2)c1ccc(=O)n(Cc2ccc(Cl)cc2)c1,-15,1.88
O=C1C[C@]2(CC2(c2ccccc2)c2ccccc2)C(=O)N1c1cccc(Br)c1,19,-3.6
CCOC(=O)N1CC[C@H](NC2(c3cc(F)ccc3F)CC2)C1,-9,1.36
Cc1ccnc(N2CCC(O)(Cn3ccnc3)CC2)n1,-12,1.12
O=S(=O)(c1ccccc1)N1CCC(OCCOc2cccnc2)CC1,-7,1.14
CCN(C(=O)COc1cccc(C)c1)[C@H](c1ccc(C)cc1)c1c[nH]c2ccccc12,6,-0.77
CCOC(=O)c1cc2n(n1)C[C@@](C)(C(=O)NCCC(C)C)N(c1ccc(C)c(C)c1)C2=O,-6,0.75
N#Cc1cc(OCC(F)F)nc2ccccc12,-5,0.76
CCN(CC)CCN(CC)C(=O)c1cccc(-c2ccc(C)nc2N)c1,-7,0.71
COc1cccc(NC(=O)C23CCCN2CCC3)c1,-8,1.16
O=c1[nH]c(=O)n(S(=O)(=O)c2ccccc2)cc1F,90,-12.13
Cc1ccc(NCc2n[n+](CC(=O)c3ccccc3)c3n2CCCCC3)cc1,-40,4.69
COc1ccnc(CN2CCC[C@H](C(=O)c3cc(C)c(OC)c(C)c3)C2)c1OC,8,-1.25
O=C(CCCc1ccccc1)Nc1cc(C2CC2)nn1-c1nc(-c2ccccc2)cc(=O)[nH]1,54,-8.76
Cc1cccc(-n2c(=O)[nH]c3nc(N4CCCC4)ncc3c2=O)c1C,-4,0.62
CCOc1cccc(-c2ccc3nc(-c4cccc(OC)c4)c(CCC(=O)NCCN4CCCC4)n3c2)c1,59,-11.14
O=C1CCCN1c1ccc(NCc2cccc(O)c2)cc1F,-2,0.32
Cc1ccc([C@H]2C(=O)N(C3CCC(C)CC3)CC(=O)N2C2CCCCCCC2)cc1 (some centres undefined),-6,0.82

SMILES,% Inhibition [%],Z score
CN1C(=O)c2ccccc2O[C@H]2CN(Cc3ccccc3)C[C@H]21,-9,1.36
Cc1ccc(S(=O)(=O)N2CCO[C@@H](COc3ccccc3)C2)c(C)c1NS(C)(=O)=O,0,0.05
Cc1c(-c2n[nH]c3c2CN(C(=O)c2csnn2)CC3)cccc1C(F)(F)F,-12,1.03
Cc1cccc(NC(=O)Cn2ccc3ccc(-c4nnc(C)o4)cc32)c1,6,-0.76
Cc1ccc2[nH]c(-c3cc4n(n3)CCN(C(=O)N3CCN(C)CC3)C4)nc2c1,-6,0.7
O=C(c1nc2ccccc2[nH]1)N1CCN(c2ccccc2F)CC1,-1,0.23
COCCc1nc(C)c([C@H](C)Nc2ccc3c(c2)CCC(=O)N3)s1,-15,1.74
O[C@H]1CCN(Cc2cccc(OCCCCN3CCOCC3)c2)C[C@@H]1O,4,-0.63
N#Cc1ncn(C[C@H]2CCC3(CCCCC3)O2)c1C#N,-10,1.82
CC(C)(C)CN(CC(=O)O)C(=O)Cc1ccccc1F,-9,1.82
CCN(Cc1noc(C2CCC2)n1)Cc1ccccc1C#N,-1,0.12
COc1ccc(Nc2nnc(-c3ccc(NC(=O)C(=O)NCCCn4ccnc4)cc3)s2)cc1,66,-7.06
O=S(=O)(c1cccs1)N1CC[C@H](n2ccnn2)C1,-9,1.54
COc1ccc2cc(-c3nc(CCN(C)C(=O)c4cccc(Cl)c4)no3)[nH]c2c1,-9,1.75
O=C(c1csnn1)N1CCc2[nH]nc(-c3ccccc3F)c2C1,-7,1.02
CCOc1ccccc1C(=O)N1CCC[C@](c2nnnn2CCC(C)C)(N(C)C)C1,-2,0.29
CC(C)CCn1nnnc1[C@]1(N(C)C)CCCN(C(=O)CN2CCOCC2)C1,2,-0.27
Cc1ccc(-c2ncc(CN3CCCC4(C3)OCCO4)s2)o1,-5,0.88
Cc1cc(NC(=O)c2ccccn2)n(-c2nc3ccccc3o2)n1,89,-10.15
CC(NC(=O)N(C)CC1CCCO1)c1ccc(N2CCOCC2)cc1 (centres undefined),-3,0.42
CNC(=O)[C@@H]1C[C@H](NCc2cc(OC)c(OC)c(OC)c2)CN1CC(c1ccccc1)c1ccccc1,54,-11.4
